According to PubChem BioAssay AID651768 (National Center for Advancing Translational Sciences (NCATS), 2012):
In all, about 360,000 compounds went through this assay and about 1,700 (0.47%) were called active. Another 2% or so got no clear call; they are omitted. Calls follow the shape of the dose curve; as a rule, active = well fitted inhibition curve with a large enough effect; inconclusive = small, poorly fitted or top-dose-only effect; inactive = no such curve, though single readings can be large or run the other way. The full list was thinned out, with actives kept by preference.

These compounds were tested against Bifunctional 3'-5' exonuclease/ATP-dependent helicase WRN (Homo sapiens) (UniProt Q14191) (assay: qHTS for Inhibitors of WRN Helicase). Settings: WRN helicase unwinding, fluorescent forked duplex, kinetic; series mostly up to 114 µM; activity change, negative = inhibition: at the top concentration.
Sequence of Bifunctional 3'-5' exonuclease/ATP-dependent helicase WRN (Homo sapiens) (Q14191 whole entry, looked up): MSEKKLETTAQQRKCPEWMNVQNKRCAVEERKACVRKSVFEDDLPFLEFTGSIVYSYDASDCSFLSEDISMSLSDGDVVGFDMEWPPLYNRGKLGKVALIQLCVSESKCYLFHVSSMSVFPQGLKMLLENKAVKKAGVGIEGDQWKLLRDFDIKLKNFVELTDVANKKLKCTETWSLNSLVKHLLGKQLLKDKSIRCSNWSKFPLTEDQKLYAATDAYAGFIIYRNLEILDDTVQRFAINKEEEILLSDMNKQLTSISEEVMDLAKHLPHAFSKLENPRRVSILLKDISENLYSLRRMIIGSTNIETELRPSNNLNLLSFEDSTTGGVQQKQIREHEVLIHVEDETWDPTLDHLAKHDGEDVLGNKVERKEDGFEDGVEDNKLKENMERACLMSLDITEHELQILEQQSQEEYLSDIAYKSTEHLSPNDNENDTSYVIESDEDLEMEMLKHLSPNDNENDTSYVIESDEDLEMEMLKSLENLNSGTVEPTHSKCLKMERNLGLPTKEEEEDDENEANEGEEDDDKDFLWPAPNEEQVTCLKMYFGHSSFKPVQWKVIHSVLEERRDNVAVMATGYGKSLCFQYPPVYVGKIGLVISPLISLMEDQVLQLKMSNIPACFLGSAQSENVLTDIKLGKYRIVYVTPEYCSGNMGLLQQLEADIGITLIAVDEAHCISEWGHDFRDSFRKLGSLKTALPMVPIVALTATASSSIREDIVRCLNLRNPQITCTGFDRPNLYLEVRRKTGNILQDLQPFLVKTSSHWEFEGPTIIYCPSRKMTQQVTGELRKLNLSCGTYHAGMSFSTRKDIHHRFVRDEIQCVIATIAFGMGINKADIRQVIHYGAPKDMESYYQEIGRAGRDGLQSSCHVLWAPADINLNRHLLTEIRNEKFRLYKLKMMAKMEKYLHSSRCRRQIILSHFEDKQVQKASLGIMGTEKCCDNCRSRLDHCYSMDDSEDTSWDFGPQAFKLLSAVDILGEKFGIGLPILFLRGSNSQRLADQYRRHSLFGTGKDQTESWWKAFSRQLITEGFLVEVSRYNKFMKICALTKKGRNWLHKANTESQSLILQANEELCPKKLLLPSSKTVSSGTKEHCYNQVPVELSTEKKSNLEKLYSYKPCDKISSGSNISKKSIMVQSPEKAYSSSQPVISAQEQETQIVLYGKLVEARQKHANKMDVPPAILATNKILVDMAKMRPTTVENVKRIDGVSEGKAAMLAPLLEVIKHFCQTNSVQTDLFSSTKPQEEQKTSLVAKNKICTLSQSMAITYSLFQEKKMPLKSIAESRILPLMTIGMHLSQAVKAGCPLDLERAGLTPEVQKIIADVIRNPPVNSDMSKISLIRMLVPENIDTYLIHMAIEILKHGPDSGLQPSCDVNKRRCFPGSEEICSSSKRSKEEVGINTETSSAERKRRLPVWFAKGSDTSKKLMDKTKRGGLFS
Text: Inhibition of DNA repair is proposed as a strategy for combating cancer. Synthetic lethality is an approach that exploits preexisting DNA repair deficiencies in certain tumors to develop inhibitors of DNA repair pathways that compensate for the tumor-associated DNA repair deficiency. Because helicases play critical roles in the DNA damage response and in DNA repair, particularly in actively dividing and replicating cells, characterization of synthetic lethal relationships of DNA helicases may be of value in developing improved anticancer treatment strategies; moreover, small molecules that specifically target a given DNA helicase may be useful for understanding its role in cellular nucleic acid metabolism. The goal of this project is to identify small molecule, non-covalent chemical inhibitors of the Werner syndrome (WS) helicase (WRN), which plays an important role in cell proliferation, the replication stress response, and DNA repair. […] The WRN gene product that is defective in the chromosomal instability disorder has DNA helicase and exonuclease activities and interacts with a number of nuclear proteins to maintain genomic stability. We will employ an optimized high-throughput screening assay that utilizes a fluorescence intensity modulation scheme with a fluorophore and quencher positioned near one another within a duplex deoxyoligonucleotide that contains a single forked structure. After a high-throughput screen of the ~350,000-member Molecular Libraries Small Molecule Repository (MLSMR) collection, followed by data analysis and hit selection, a panel of confirmatory, as well as secondary and ternary, assays will be employed to identify high-confidence WRN inhibitors. Structure-activity relationships will be investigated for the top candidate inhibitor series through medchem expansion. These are the results of the primary screening campaign against the MLSMR. NIH Chemical Genomics Center [NCGC] NIH Molecular Libraries Probe Centers Network [MLPCN] MLPCN Grant: MH096530 Assay Submitter (PI): Robert Brosh, National Institute of Aging
Three muL of reagents (buffer in columns 3 and 4 as negative controls; WRN at 20 nM final concentration in columns 1 and 2 as positive controls; columns 5-48 as test reactions) will be dispensed into a 1536-well Greiner black plate via solenoid-valve based nanoliter dispensers. Compounds (23 nL each in columns 5-48) and control (23 nL each in column 2 as dose-response) will be transferred via a Kalypsys pintool equipped with a 1536-pin array. Plates will be incubated for 15 min at room temperature, and then 1 µL of substrate (100 nM forked duplex oligonucleotide and 2 mM ATP final concentrations) will be added to start reaction, and plate will be transferred into a ViewLux high-throughput CCD imager where reaction progress is measured in kinetic mode using standard red-fluorescence optics (excitation filter 525 nm, emission filter 598 nm).
% is scaled to controls: 0 for no effect and ±100 for the full control effect; potency is read from the fitted curve at half-maximal effect.
Also: nearly all actives have a fitted effect of over 55% in size.

SMILES	Potency	activity change, negative = inhibition
Cc1ccc2c(c1)=C/C(=C\c1c(O)[nH]c(=O)[nH]c1=O)C(=O)N=2	39.8 µM (active)	
CC(C)(C)c1ccc(CN2C(=O)CN=C(c3ccccc3)c3ccccc32)cc1		-15.4% (inactive)
O=c1c2ccccc2nc(CBr)n1-c1ccc(Cl)cc1		11.3% (inactive)
N#Cc1ccc(Cn2cc(C(=O)c3ccco3)c3ccccc32)cc1		-15.2% (inactive)
CC(Cc1cccs1)NCc1ccc(Cl)cc1 (stereo not given)		-4.04% (inactive)
COC(=O)CN(CCCl)P1(=O)OCCCN1CCCl (stereo not given)		1.67% (inactive)
CCCCCn1c(=O)c(C(=O)Nc2c(C)n(C)n(-c3ccccc3)c2=O)c(O)c2ccccc21		-9.8% (inactive)
CCOC(=O)[C@]12Cc3cc(OC)ccc3[C@H]1N(C(C)C)C(=O)c1ccccc12		-1.64% (inactive)
COc1ccc(-n2nnnc2C(c2cccc3ccccc23)N2CCC(n3c(=O)[nH]c4ccccc43)CC2)cc1 (stereo not given)		-2.03% (inactive)
COc1ccc(-c2nc(CS(=O)CC(=O)N3CCC4(CC3)OCCO4)c(C)o2)cc1 (stereo not given)		-1.12% (inactive)
O=c1[nH]c(O)c(C=Nc2cc(F)cc(F)c2)c(=O)[nH]1		2.85% (inactive)
COc1ccccc1N=Nc1c(O)[nH]c(=S)[nH]c1=O		-24.1% (inactive)
O=C(Cc1ccc(Cl)cc1)NCCN1CCN(C(=O)Cc2ccc(Cl)cc2)CC1		5.8% (inactive)
COc1ccc(N2C(=O)/C(=C/c3ccco3)C(=O)NC2=S)cc1	17.8 µM (active)	
O=C(CN1CCCC1=O)NCCc1ccccc1		0.395% (inactive)
O=C(N/N=C/c1c(O)n(C2CC2)c(=S)[nH]c1=O)c1ccccc1		-24% (inactive)
COc1ccccc1N=C1SCCCN1C		3.59% (inactive)
CCCCCCCCCCCCn1ccc(=N)cc1		-5.13% (inactive)
CCOc1ccc(-c2cc(C)[n+](CCN(CC)CC)c(-c3ccc(OCC)cc3)c2)cc1		-8.79% (inactive)
O=C1N=c2ccccc2=C/C1=C\c1c(O)[nH]c(=S)[nH]c1=O		-30.7% (inactive)
CSC1=NP(=S)(SC)N(C)c2nc3n(c21)CCC3 (stereo not given)		7.66% (inactive)
C=CCN1C(=O)NC(=O)/C(=C/c2ccc(OCC(=O)Nc3ccc(C)cc3)cc2)C1=O		-8.42% (inactive)
Cc1c(C(=O)O)cccc1-n1c(C)cc(/C=C2\C(=O)NC(=O)N(c3ccc4c(c3)OCO4)C2=O)c1C		-16.1% [at 11.6 µM] (inactive)
COC(=O)C[C@H]1CC[C@H]2NC[C@@H](O)COC[C@@H]2O1		2.11% (inactive)
CCCOC(=O)C1C2c3ccccc3C(c3ccccc32)C1C(=O)O (stereo not given)		-3.12% (inactive)

SMILES	Potency	activity change, negative = inhibition
C=C(C)C1(CCCC)C(=O)NC(=S)NC1=O		0.947% (inactive)
O=c1[nH]c2ccccc2n1C1CCN(C(c2ccccc2)c2nnnn2Cc2ccccc2)CC1 (stereo not given)		-7.52% (inactive)
CC(Cc1ccccc1)NCCC(c1ccccc1)c1ccccc1 (stereo not given)		-1.92% (inactive)
O=C(O)CCn1cc(C=C2C(=O)NC(=S)NC2=O)c(-c2cccc(Br)c2)n1	31.6 µM (active)	
O=C(O)COc1ccccc1/C=C1\C(=O)NC(=O)N(CCC2=CCCCC2)C1=O	39.8 µM (active)	
OCC#CC[N+]1(CC#Cc2ccccc2)CCCC1		-12.6% (inactive)
CCOC(=O)[C@]12Cc3ccccc3[C@H]1N(C1CCCCC1)C(=O)c1cc(OC)ccc12		-0.682% (inactive)
CC(=O)N1CN2CN(C(C)=O)CC(C(=O)c3ccc(Br)cc3)(C2)C1		-1.58% (inactive)
COc1ccc(CCn2c(O)c(C=NCCCn3ccnc3)c(=O)[nH]c2=O)cc1OC		6.66% (inactive)
COc1ccc(S(=O)(=O)NCc2ccc(C(=O)N3CCC4(CC3)OCCO4)cc2)cc1		3.75% (inactive)
COc1ccc(-c2nn(CCC#N)cc2C(=O)Nc2ccc(C(C)=O)cc2)cc1		1.6% (inactive)
CN(C)CC1CCCCC1OC(=O)c1ccc(Cl)c(Cl)c1 (stereo not given)		9.28% (inactive)
CC1(C)C(c2ccccc2)=NC(c2cccnc2)=[N+]1[O-]	50.1 µM (active)	
O=C1NC(=O)N(Cc2ccco2)C(=O)/C1=C\c1ccc(-c2ccc(F)cc2)o1	31.6 µM (active)	
CC(=O)C1(O)CCC2C3CCC4=C(Cl)C(=O)CCC4(C)C3CCC21C (stereo not given)		0.713% (inactive)
Cc1cccc(N2C(=O)NC(=O)/C(=C\c3cnn(-c4ccccc4)c3)C2=O)c1	50.1 µM (active)	
O=C1NC(=O)N(c2ccccc2)C(=O)/C1=C/c1ccc([N+](=O)[O-])s1	28.2 µM (active)	
O=c1[nH]c(=S)[nH]c(O)c1/C=C1\C=Nc2ccccc21	50.1 µM (active)	
CCOP(=O)(OCC)C(NC(=O)c1ccc(C)cc1)C(Cl)(Cl)Cl (stereo not given)		13.7% (inactive)
O=C1NC(=O)N(CCc2ccc(F)cc2)C(=O)/C1=C/C=C/c1ccccc1		-13.3% (inactive)
COC(=O)C1=C(c2cccc(OCc3ccccc3)c2)C[C@@H]2CC[C@H]1N2C(=O)NNCc1ccccc1		-8.99% (inactive)
Clc1cccc(Cl)c1Cl		-11.3% (inactive)
O=C1NC(=O)N(c2ccc(F)cc2)C(=O)/C1=C/c1ccc2c(c1)CCCN2Cc1ccccc1		-26.4% [at 57.1 µM] (inactive)
O=C1CC(=O)N(Cc2ccccc2)C(=O)N1CCCCCCN1C(=O)CC(=O)N(Cc2ccccc2)C1=O	28.2 µM (active)	
CC(C)(C)[C@]1(O)C[C@@H]2OC(=O)C[C@@]23C(=O)O[C@@H]2OC(=O)[C@H](O)[C@]213		-2.59% (inactive)
